Wnt bcat act = Wnt/beta-catenin pathway activators, primary screen, cell-based, plate reader, single point; Wnt/beta-catenin reporter cell assay, activator; activation, % at 9.35 µM; hit rate 1.2% among 300,000; AID 743398, 2014; in the data active = activation above about 30%, passing the limit was not always enough; inconclusive = no clear call, values can overlap the other calls;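 note: 0% = neutral control wells and 100% = positive control wells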
Vif imaging = HIV Vif self-association inhibitors, primary screen, imaging, HEK293T, single point; inhibition, % at 7.49 µM; hit rate 0.35% among 340,000; HEK293T cells, Vif self-association by quenched fluorescence, 24 h; in the data active = inhibition above about 50%, passing the limit was not always enough; inconclusive = no clear call, values can overlap the other calls; inactive = below about 31%
MITF act = activators of MITF-driven TRPM1 promoter reporter, primary screen, cell-based, SK-MEL-5, luciferase, single point; hit rate 0.75% among 300,000; SK-MEL-5 TRPM1-promoter luciferase, 24 h; % of positive control, neutral wells = 0; activation, % at 12.5 µM;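 active = mean activation of at least 80% with every replicate also reaching 80%; inconclusive = mean reaches 80% but some replicate falls short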;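 note: 0% = neutral control wells and 100% = parthenolide positive control wells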
N-glyco inh = increase of ERlucT glycosylation luciferase signal, primary screen, N-linked glycosylation inhibitor project, D54 ERlucT cells, luminescence, set 2 | D54 ERlucT glycosylation luciferase reporter, 24 h; percent of 100 nM tunicamycin response | reporter increase, % at 12.5 µM | hit rate 0.23% among 360,000;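 active = mean luciferase reporter signal, scaled so untreated is 0 and the glycosylation-blocking control 100, at or above a set limit in every replicate; inconclusive = mean reaches the limit but not every replicate does; inactive = mean below the limit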;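 note: luciferase carries N-glycosylation sites so blocking glycosylation raises the light; 0% = median of neutral control wells and 100% = median of 100 nM tunicamycin wells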
esBAF inh = Bmi1 luciferase reporter increase in mESCs, primary screen, esBAF inhibitor project, mouse ES cells, Bmi1 luciferase knock-in, single point. reporter increase, % at 12.5 µM. 24 h; 100% = twice the neutral-well signal. hit rate 2% among 350,000; in the data active = activation above about 40%; inconclusive = no clear call, values can overlap the other calls;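 note: 0% = median of the plate's neutral control wells and 100% = double that signal; a rise in the Bmi1 reporter signal indicates esBAF inhibition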
PfHsp90 yeast 2 = growth inhibition of PfHsp90-expressing yeast, primary screen, antimalarial PfHsp90 inhibitor project, S. cerevisiae, BacTiter-Glo luminescence, single point, set 2; BacTiter-Glo ATP, 48 h; yeast lacking PDR1 and PDR3 efflux regulators; inhibition, % at 9.4 µM; hit rate 0.32% among 310,000; AID 504621, 2011;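 active = every replicate shows inhibition above about 80%, whatever the replicate mean, limit read from the data; inconclusive = mean inhibition reaches the set limit but some replicate falls short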;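 note: 0% = DMSO neutral controls and 100% = 20 µM radicicol positive controls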
Starred values were filed as active, the others as inactive; ? = inconclusive; . = no result shown; ! = a repeat was not active. In the library only some 3% were active in any assay of this set; here they are far more common.

SMILES	Wnt bcat act	Vif imaging	MITF act	N-glyco inh	esBAF inh	PfHsp90 yeast 2
Cc1cccc(-c2noc(-c3ccc(Cl)cc3[N+](=O)[O-])n2)c1	43*	-11	71	-8	.	10
CCC(=O)Nc1cc2nn(-c3ccccc3)nc2cc1Cl	38*	-6	7	-2	36	6
Cn1c(CNc2ccc(Cl)cc2)nnc1SCc1ccccc1	-1	-3	.	0	4	121*
COc1ccccc1OCc1csc(N)n1	0	-5	9	2	0	17
COc1ccccc1NC(=S)N1CCN(C(=O)C2CCCO2)CC1 (stereo not drawn)	2	64*	2	1	.	13
c1ccn(-c2ccc(-c3ccn[nH]3)cc2)c1	9	-4	93*	-1	.	15
C[C@@H]1CN([C@@H](C)CO)S(=O)(=O)c2ccc(Br)cc2O[C@@H]1CN(C)Cc1ccccn1	0	-5	.	0	2	.
CC(C)CC(=O)Nc1ccc2nn(-c3ccccc3)nc2c1	?	-2	99*	-5	.	16
CC(=O)Oc1ccc(C(=O)Nc2ccc(C3(C#N)CCCC3)cc2)cc1	15	-10	.	-1	51*	12
N#Cc1ccccc1N/C=C/C(=O)c1ccc(Cl)cc1	48*	23	.	-12	-8	.
O=C(Nc1nc(COc2ccccc2)cs1)C1CCC1	46*	.	45	-3	64*	-4
COc1cc(/C=C2\SC(=O)N(CCNC(=O)c3sc4cc(F)ccc4c3Cl)C2=O)cc(OC)c1OC	-2	63*	8	-3	-4	.
C[C@H]1CN([C@@H](C)CO)C(=O)c2cc(NC(=O)Nc3ccc4c(c3)OCO4)ccc2O[C@H]1CN(C)S(=O)(=O)c1cccs1	.	.	.	.	-1	.
COCCn1c(C(F)(F)F)ccc(NC(=O)c2ccccc2)c1=O	17	9	65	-6	28	12
Clc1ccc(N=C2SCC3CCCCN23)cc1 (stereo not drawn)	16	14	97*	-2	53*	1
CN(Cc1ccc2c(c1)OCCO2)C(=O)CN1C(=O)NC2(CCCCC2)C1=O	0	3	-4	1	-2	-9
Cc1c(OC(C)C(=O)N[C@H](C(=O)O)c2ccccc2)ccc2c3c(c(=O)oc12)CCCC3 (stereo partly drawn)	-2	20	-5	-1	1	2
COC(=O)CC(NS(=O)(=O)c1cccs1)c1cccc2ccccc12 (stereo not drawn)	3	-2	.	0	8	-6
COc1cc(NC(=O)c2ccc3snnc3c2)cc(OC)c1	23	-4	59	-1	47*	15
C/C(=N\NC(=O)c1cc(Br)ccc1O)c1cccs1	?	-7	81*	-2	38	12
COc1cccc(C#CC2=CC(=O)C[C@H](c3ccc(F)cc3)C2)c1	-1	-1	.	-5	7	.
COc1ccc(-c2c(C)nn3c(NC4CCCC4)cc(C)nc23)cc1OC	1	7	-18	2	12	-23
Cc1cc(O)c(N=Nc2ccc(C(=O)O)cc2)cc1C	17	24	17	-10	67*	-18
O=C(Cc1csc(NC(=O)Nc2ccc(Cl)cc2)n1)NCc1cccnc1	12	-15	43	0	45*	5
Cc1noc(C)c1S(=O)(=O)Nc1ccc2c(c1)C(=O)N([C@H](C)CO)C[C@@H](C)[C@H](CN(C)S(=O)(=O)c1ccc(F)cc1)O2	.	.	.	.	-1	.
SMILES	Wnt bcat act	Vif imaging	MITF act	N-glyco inh	esBAF inh	PfHsp90 yeast 2
O=C(c1ccco1)N1CCN(Cc2ccc(Cl)cc2)CC1	-2	4	12	-1	-3	-19
O=C(CSc1nnc2ccccn12)N1CCc2ccccc21	34*	-5	47	-3	53*	14
CCCNC(=O)N(C)C[C@H]1Oc2ncc(-c3ccc(C(=O)N(C)C)cc3)cc2C(=O)N([C@@H](C)CO)C[C@H]1C	.	.	.	.	2	.
COc1ccc(-c2noc(-c3ccoc3C)n2)cc1	12	-3	58	-5	.	12
CCCCOc1ccc(C(=O)NCC(=O)NCc2ccccn2)cc1	-2	4	4	1	-3	2
COc1cccc(/C=C2/SC(=O)N(C)C2=O)c1OCc1ccc(C(=O)O)cc1	-1	5	15	2	.	14
COc1ccc(Br)cc1C(=O)Nc1ccc(N2CCCC2)cc1	-7	143*	.	4	10	-19
CN(C)/C=C/C(=O)c1ccc(N2CCN(c3ncc(C(F)(F)F)cc3Cl)CC2)cc1	.	-13	-27	-2	18	109*
O=C(Nc1ccc(C(=O)O)cc1)/C(=C\c1ccccc1)NC(=O)c1ccccc1	-1	3	3	2	1	-13
N/C(=N\OC(=O)Cc1ccc(Cl)cc1)c1ccccn1	.	5	78	-1	47*	-3
FC(F)Oc1ccc(N=C2SCC3CCCCN23)cc1 (stereo not drawn)	26	-2	94*	-5	75*	12
CC(C)C(=O)Nc1cccc(NC(=S)NC(=O)c2ccc([N+](=O)[O-])cc2)c1	-1	-18	10	1	5	.
COc1cc2sc(-c3ccccc3OC)c(-c3ccc(O)cc3)c2cc1OC	-2	-8	2	4	-11	-30
CCCCCn1cnc2c(sc3nc4c(cc32)CSC(C)(C)C4)c1=O	.	2	94*	-8	39	.
O=C(Nc1ccc(NC(=O)c2cc3ccccc3o2)cc1)c1ccco1	0	-1	6	-3	0	-5
CCOC(=O)c1cccc(COC(=O)c2cccc(-c3nnc(-c4ccccc4)o3)c2)c1	55*	1	-6	-4	.	-28
COCC1CCN(C(=O)c2cc(COc3ccc(C)c(C)c3)on2)C1 (stereo not drawn)	1	5	6	1	1	11
CNC(=O)/C(C#N)=C/c1ccc(-c2ccccc2[N+](=O)[O-])o1	-4	-5	18	7	.	-12
COc1ccc(-c2noc(-c3ccco3)n2)cc1OC	50*	-10	?	-7	.	-1
COc1cc(/C=C/C(=O)C2C(=O)C=C(C)OC2=O)cc(OC)c1O (stereo not drawn)	.	12	-6	0	.	34
Cc1cc2oc(=O)cc(CN3CCC(C)CC3)c2cc1Cl	4	.	24	0	58*	63
O=C(Nc1ccc(CN2CCCCC2)cc1)c1sc2ccccc2c1Cl	4	5	15	1	8	29
CN(C)c1ccc(/C=C/C(=O)c2ccccc2)cc1[N+](=O)[O-]	34*	15	33	9	62*	12
O=c1[nH]c(-c2ccc(-c3cccc(Cl)c3)o2)nc2ccccc12	?	-6	104*	-1	58*	-6
C=Cc1ccc(Cn2c(C)c(C(=O)NCc3cccc(C(F)(F)F)c3)sc2=O)cc1	-7	7	.	-2	2	.
Cc1ccc(N(C(=O)CNC(=O)c2ccco2)C(C(=O)NCC2CCCO2)c2ccccc2)cc1C (stereo not drawn)	-2	53*	.	2	1	7
CCCCOc1ccc(CNn2c(C)nc3ccccc3c2=O)cc1	.	2	7	0	.	-10

From PubChem
